Results from PubChem BioAssay AID1159580 (chemical genetic matrix, 2015).
“And” between values parts separate entries of the source, which are not always exact repeats. Equal values may be shown once. The whole screen tested about 5,500 compounds, of which about 2,000 (36%) were called active. Inconclusive results (about 18%) are left out. Cut-off read from the data, not from the text of the source: active = normalized growth mostly below about 0.91 (no sharp cut-off); inconclusive = no clear call, values can overlap the other calls; inactive = mostly above about 0.92. The list shows a part of the results.

Experiment: chemical genetic growth profiling, strain panel (AID 1159580);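 note: tested at 20 µM; growth read once vehicle control cultures reached saturation at 30 °C; 1 = growth at the plate median or of vehicle wells; lower values mean less growth of the strain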
Details: S. cerevisiae deletion strains, growth OD

Measured: normalized growth

ClC(Cl)=C(c1ccc(Cl)cc1)c1ccc(Cl)cc1
inactive: locus YAL013W, strain DEP1, hits give low values 0.976 | locus YAL021C, strain ccr4, hits give low values 0.995 | locus YAL026C, strain drs2, hits give low values 0.999 | locus YAL030W, strain snc1, hits give low values 0.982 | locus YBL061C, strain skt5, hits give low values 0.985 | locus YBR009C, strain hhf1, hits give low values 0.987 | locus YBR021W, strain FUR4, hits give low values 1 | locus YBR023C, strain chs3, hits give low values 0.983 | locus YBR171W, strain sec66, hits give low values 0.986 | locus YBR229C, strain ROT2, hits give low values 0.957 | locus YBR231C, strain swc5, hits give low values 0.976 | locus YBR279W, strain paf1, hits give low values 0.994 | locus YCL011C, strain gbp2, hits give low values 1 | locus YCL016C, strain dcc1, hits give low values 0.993 | locus YCL029C, strain bik1, hits give low values 0.941 | locus YCL061C, strain MRC1, hits give low values 0.983 | locus YCL069W, strain vba3, hits give low values 0.995 | locus YCR088W, strain abp1, hits give low values 0.998 | locus YDL005C, strain med2, hits give low values 0.979 | locus YDL035C, strain GPR1, hits give low values 0.971 | locus YDL040C, strain nat1, hits give low values 0.994 | locus YDL074C, strain BRE1, hits give low values 1.04 | locus YDL101C, strain DUN1, hits give low values 0.948 | locus YDL134C, strain PPH21, hits give low values 0.967 | locus YDL185W, strain tfp1, hits give low values 0.964 | locus YDL192W, strain arf1, hits give low values 0.958 | locus YDR001C, strain nth1, hits give low values 0.998 | locus YDR069C, strain doa4, hits give low values 0.985 | locus YDR101C, strain arx1, hits give low values 0.963 | locus YDR137W, strain rgp1, hits give low values 1.04 | locus YDR150W, strain NUM1, hits give low values 0.945 | locus YDR159W, strain sac3, hits give low values 0.986 | locus YDR162C, strain NBP2, hits give low values 0.95 | locus YDR195W, strain ref2 1 | locus YDR297W, strain sur2, hits give low values 0.995 | locus YDR318W, strain mcm21, hits give low values 0.961 | locus YDR334W, strain swr1, hits give low values 0.986 | locus YDR335W, strain msn5, hits give low values 0.992 | locus YDR388W, hits give low values 0.949 | locus YDR392W, strain spt3, hits give low values 0.967 | locus YDR502C, strain sam2, hits give low values 0.95 | locus YEL003W, strain gim4, hits give low values 0.997 | locus YEL037C, strain rad23, hits give low values 1.01 | locus YEL061C, strain CIN8 (second series), hits give low values 0.996 | locus YEL061C, strain CIN8, hits give low values 0.966 | locus YER015W, strain faa2, hits give low values 0.983 | locus YER016W, strain bim1, hits give low values 1 | locus YER110C, hits give low values 0.946 | locus YER111C, strain swi4, hits give low values 0.991 | locus YER155C, strain BEM2 (second series), hits give low values 0.983 | locus YER155C, strain BEM2, hits give low values 0.927 | locus YFR010W, strain ubp6, hits give low values 0.989 | locus YGL078C, strain dbp3, hits give low values 0.951 | locus YGL086W, strain mad1, hits give low values 0.955 | locus YGL167C, strain pmr1, hits give low values 0.994 | locus YGL173C, strain kem1, hits give low values 0.994 | locus YGL227W, strain vid30, hits give low values 0.995 | locus YGL240W, strain doc1, hits give low values 0.991 | locus YGL248W, strain PDE1, hits give low values 0.959 | locus YGL253W, strain hxk2, hits give low values 0.993 | locus YGR078C, strain PAC10, hits give low values 0.974 | locus YGR135W, strain pre9, hits give low values 0.966 | locus YGR229C, strain SMI1, hits give low values 0.998 | locus YGR252W, strain gcn5, hits give low values 1.03 | locus YHR013C, strain ard1, hits give low values 0.998 | locus YHR027C, strain rpn1, hits give low values 0.989 | locus YHR030C, strain SLT2, hits give low values 0.95 and 1.05 | locus YHR079C, strain IRE1 (second series), hits give low values 0.951 | locus YHR079C, strain IRE1, hits give low values 1.03 | locus YHR094C, strain hxt1, hits give low values 0.948 | locus YHR129C, strain ARP1, hits give low values 0.963 | locus YHR142W, strain chs7, hits give low values 0.986 | locus YHR200W, strain rpn10, hits give low values 0.951 | locus YIL066C, strain RNR3, hits give low values 0.929 | locus YIL073C, strain SPO22, hits give low values 0.941 | locus YIL125W, strain kgd1, hits give low values 0.948 | locus YIR030C, strain dcg1, hits give low values 0.944 | locus YJL092W, strain hpr5, hits give low values 0.999 | locus YJL095W, strain BCK1 (second series), hits give low values 0.995 | locus YJL095W, strain BCK1, hits give low values 0.961 and 1.05 | locus YJL115W, strain asf1, hits give low values 0.991 | locus YJL129C, strain trk1, hits give low values 0.964 | locus YJL134W, strain LCB3, hits give low values 0.961 | locus YJL154C, strain vps35, hits give low values 0.998 | locus YJL164C, strain tpk1, hits give low values 0.979 | locus YJL166W, strain qcr8, hits give low values 0.975 | locus YJL168C, strain set2, hits give low values 0.949 | locus YJL187C, strain SWE1 (second series), hits give low values 0.958 | locus YJL187C, strain SWE1, hits give low values 0.995 | locus YJR043C, strain POL32, hits give low values 0.966 | locus YJR066W, strain TOR1, hits give low values 0.975
active: locus YER167W, strain BCK2, hits give low values 0.887
